Sampled rows, rich in hits. Any-hit rate of the full collection: about 3.4%.
PKM2 activator = PKM2 (human) enzyme activation; 260,000 compounds, 0.34% hits; Potency, µM (top dose mostly 57.5 µM), actives largely listed as activators; P14618; purified PKM2, Kinase-Glo ATP luminescence, activation; response scale: 0% is enzyme alone, no compound; further: nearly all actives have a fitted effect of over 55% in size
Target sequence (P14618 whole entry, looked up): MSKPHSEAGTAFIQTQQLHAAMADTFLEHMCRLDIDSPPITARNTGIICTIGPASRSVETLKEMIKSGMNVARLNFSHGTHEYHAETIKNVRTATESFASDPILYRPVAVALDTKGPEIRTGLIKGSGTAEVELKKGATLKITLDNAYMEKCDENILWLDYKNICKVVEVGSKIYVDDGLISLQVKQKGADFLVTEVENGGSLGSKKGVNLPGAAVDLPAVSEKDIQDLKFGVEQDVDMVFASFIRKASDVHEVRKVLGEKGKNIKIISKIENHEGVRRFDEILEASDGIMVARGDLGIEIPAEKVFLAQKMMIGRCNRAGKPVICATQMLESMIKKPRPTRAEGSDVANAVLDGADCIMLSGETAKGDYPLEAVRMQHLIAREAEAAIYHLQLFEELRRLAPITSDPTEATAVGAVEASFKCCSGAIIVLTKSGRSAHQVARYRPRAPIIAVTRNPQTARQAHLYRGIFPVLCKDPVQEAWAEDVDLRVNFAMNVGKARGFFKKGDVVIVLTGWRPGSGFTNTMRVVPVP
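Purified hPK-M2 (>95% pure) converted ADP (0.1 mM final) to ATP with 0.5 mM PEP in 50 mM imidazole pH7.2, KCl, MgCl2, Tween 20, BSA; 1 h at room temperature. ATP detected by Kinase-Glo luminescence.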
PLK1 PBD block = inhibitors of human PLK1 polo-box domain binding | P53350 | Plk1 PBD binding of FITC phosphopeptide, fluorescence polarization | Potency, µM, hits mostly inhibitors | 360,000 compounds, 2.8% hits | AID 720504; further: series mostly up to about 57 µM; nearly all actives have a fitted effect of over 65% in size
Mito fusion act = blocks mitochondrial division or promotes mitochondrial fusion; Potency, µM (doses to about 46.1 µM), most hits filed as activators; S. cerevisiae fusion-defective mutant growth rescue, CellTiterGlo 48 h; 320,000 compounds, 0.23% hits; further: nearly all actives have a fitted effect of over 45% in size
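Yeast fusion mutant, YPEG (non-fermentable carbon), compound, 48 h at 37C non-permissive; CellTiterGlo added, 10 min RT, luminescence read. Rescued growth = division inhibition.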
VDR inh = blocks the human vitamin D receptor; P11473; VDR-SRC2-3 peptide fluorescence polarization, 2 h; Potency, µM, hits mostly inhibitors; 400,000 compounds, 0.93% hits
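Fluorescence polarization assay of small-molecule disruption of VDR binding to coregulator peptide SRC2-3. Compounds and controls pin-transferred, then read after 2 h incubation at ambient room temperature.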
GLS inh = glutaminase GLS (human) inhibition; O94925; GLS enzymatic activity, qHTS titration; Potency, µM (doses to about 45.5 µM), hits mostly inhibitors; 410,000 compounds, 0.21% hits; AID 624170
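hKGA in 45 mM KH2PO4 (pH 8.2), 0.02% Tween-20 with compound, then 1mM L-Glutamine (stock as added) plus glutamate oxidase/HRP/Amplex red coupling mix. Fluorescence read initially and after 30 min at RT; signal change reflects glutamate formation.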
GCN5L2 inh = blocks human GCN5L2 histone acetyltransferase. GCN5L2 HAT assay, ThioGlo1 CoA-SH fluorescence. Potency, µM (doses to about 58.9 µM), usual class: inhibitors. 390,000 compounds, 0.21% hits. AID 504327
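GCN5L2 (20nM final) in 50mM HEPES, 0.1mM EDTA pH 7.5, 0.01% Tween-20 was preincubated 15 min at room temperature with compound, then given ThioGlo1 (50uM), H3(1-25) peptide (75uM) and acetyl-CoA (70uM); CoA-thiol fluorescence (Ex340/Em540) was read at 0 and 20 min.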
Each line names hits and unclear results; the compound was inactive in the other large screens; ! = not confirmed by another sample. The call rests on the fitted dose curve; in most records, active means well fitted curve in the direction sought with a large enough effect; inconclusive means small, poorly fitted or top-dose-only effect, or another doubt; inactive means no such curve, though single readings can be large; an effect the other way counts as inactive or inconclusive.

COc1cc(/C=N/n2c(C)nnc2C)cc(OC)c1OC	none
O=C(NCCN1CCN(Cc2ccccc2)CC1)C1c2ccccc2C(=O)N2CCc3ccccc3C12 (stereo unspecified)	none
O=S(=O)(NC1Cc2ccccc2C1)c1ccccc1	none (no result: PKM2 activator)
CCCN1C2=C(C(=O)CC(C)(C)C2)C(c2ccc(F)cc2)C2=C1c1ccccc1C2=O (stereo unspecified)	PLK1 PBD block 12µM
Oc1cccc(-c2sc3ccccc3c2-c2ccc(OCCN3CCCCC3)cc2)c1	none (no result: PKM2 activator, Mito fusion act, VDR inh, GCN5L2 inh)
Cc1ccc(S(=O)(=O)NCCNc2ccc([N+](=O)[O-])cc2C(F)(F)F)cc1	PKM2 activator inconclusive
O=C1N/C(=N/Nc2ccccc2)S/C1=C\c1ccccc1	PLK1 PBD block 21.2µM, VDR inh 44.7µM, GCN5L2 inh inconclusive
O=C(c1nc2ccccn2c1CN1CCN(c2ccccc2O)CC1)N1CCCC1	GLS inh 3.5µM
COc1ccccc1N(O)C1CC(=O)N(c2ccc(F)cc2)C1=O (stereo unspecified)	PLK1 PBD block 5.3µM, VDR inh inconclusive
Cc1cc(SCC(=O)NCC(c2cccs2)N2CCOCC2)c(C)cc1Br (stereo unspecified)	none (no result: PKM2 activator)
CCN(c1ccccc1)S(=O)(=O)c1nnc(NC(=O)COc2ccccc2F)s1	none (no result: PKM2 activator, PLK1 PBD block, Mito fusion act)
CC(C)(C)c1nnc(NC(=O)C2CCN(C(=O)c3ccccc3)CC2)s1	none (no result: PKM2 activator, PLK1 PBD block, Mito fusion act, GLS inh, GCN5L2 inh)
CCC1(C)N=C(c2ccc3c(c2)OCO3)CC(c2ccccc2O)N1 (stereo unspecified)	PLK1 PBD block 27µM
CCCCN(C=O)c1c(CC)nc2ccc(C(=O)NCCCn3ccnc3)cn12	none (no result: PKM2 activator, Mito fusion act, VDR inh, GCN5L2 inh)
O=C(c1ccc(OCCN2CCCCC2)cc1)c1c(-c2ccc(O)cc2)sc2cc(O)ccc12	Mito fusion act 18µM! (no result: PKM2 activator)
O=C(CNC(=O)OCc1ccccc1)NCC(=O)Oc1ccc([N+](=O)[O-])cc1	PLK1 PBD block 11.9µM (no result: PKM2 activator, Mito fusion act, GCN5L2 inh)
Cc1ccccc1S(=O)(=O)NC(=O)C1(C)CCN1C(=O)COc1ccc(Cl)cc1 (stereo unspecified)	none (no result: PKM2 activator, Mito fusion act, VDR inh, GCN5L2 inh)
COc1cccc(N2CCN(S(=O)(=O)c3cn(C)c(C)n3)CC2)c1	none (no result: PKM2 activator, PLK1 PBD block, Mito fusion act)
Cc1ccccc1OCC(=O)N/N=C/C=C/c1ccccc1	PLK1 PBD block 30µM, VDR inh inconclusive
CCC/C=C(\CCC)C(NS(=O)(=O)CC12CCC(CC1=O)C2(C)C)c1ccc(C(=O)OC)cc1 (stereo unspecified)	none (no result: PLK1 PBD block, Mito fusion act, VDR inh, GLS inh, GCN5L2 inh)
CCOC(=O)C(c1ccccc1)C(Nc1ccc(F)cc1)c1ccccn1 (stereo unspecified)	none
O=[N+]([O-])c1cc(Cl)cc(/C=N/Nc2nc3ccccc3s2)c1O	PLK1 PBD block 27µM
Cc1ccc(CCNC(=O)c2cc(C)nn2-c2ccccc2)cc1	none
CC1=NN(c2ccccc2)C(=O)C1N=Nc1ccc(N)cc1 (stereo unspecified)	PLK1 PBD block 24µM
O=C1C2C(c3ccccc3)CC=CC2C(c2ccc(C(F)(F)F)cc2)N1Cc1ccccc1 (stereo unspecified)	none (no result: PKM2 activator, PLK1 PBD block, Mito fusion act, GLS inh, GCN5L2 inh)
CCOc1ccc2ccccc2c1C(=O)N[C@@H]1C(=O)N2[C@@H]1SC(C)(C)[C@@H]2C(=O)O	GLS inh 4µM!
Cc1nn(C)c(C(=O)Sc2cccc(Cl)c2)c1[N+](=O)[O-]	PLK1 PBD block 4.2µM, VDR inh 40µM
COc1ccc2c(CC(=O)OCC(=O)Nc3ccc4c(c3)OCO4)coc2c1	PLK1 PBD block 17µM, VDR inh 18µM
O=C(N/N=C/c1c[nH]c2ccccc12)c1ccc(O)c(O)c1	GLS inh 11µM (no result: PKM2 activator)
CC(C)(C)NC(=O)C(c1ccncc1)N(Cc1ccco1)C(=O)c1ccc(-c2ccccc2)[nH]1 (stereo unspecified)	VDR inh 70.8µM
CN(C)c1ccc(/C=C(/C(=O)c2ccc(Cl)cc2Cl)n2cncn2)cc1	Mito fusion act inconclusive
